Measurements: the antibiotic and cytotoxicity screens of Wong et al. (2023)
In all, about 39,000 compounds went through this assay and about 3,300 (8.5%) were called active. What follows is part of a selection rich in actives, with near analogues and random picks from the rest.

Test system: HepG2
Assay: cytotoxicity call (relative viability < 0.9)
Settings: 10 µM

SMILES | cytotoxicity call
CCCCCCCCCC(=O)O[C@@H]1[C@@H](C)[C@]2(O)[C@@H](C=C(CO)C[C@]3(O)C(=O)C(C)=C[C@@H]23)[C@@H]2C(C)(C)[C@@]12OC(=O)CCCCCCCCC | active
N[C@@H](Cc1ccccc1)c1ccc2c(c1)OCCO2 | inactive
CCCCOC(=O)c1ccccc1C(=O)OCCCC | active
CC(C)(C)[C@]1(O)C[C@@H]2OC(=O)C[C@@]23C(=O)O[C@@H]2OC(=O)[C@H](O)[C@]213 | inactive
OC[C@@H](O)Cc1ccc2c(c1)OCO2 | inactive
C=CCc1ccc(OC)cc1 | active
CN1[C@H](CO)[C@H]2c3ccccc3NC[C@H]21 | inactive
COC(=O)[C@@H]1[C@@H](CO)[C@@H]2Cn3c(cccc3=O)[C@H]1N2C(=O)C1CC1 | inactive
Oc1ccccc1N1CCNCC1 | inactive
CN(C)C(=O)[C@@]1(Cc2ccccc2CN=[N+]=[N-])N=C(c2ccc(OCCCO)cc2)O[C@H]1c1ccccc1N=[N+]=[N-] | active
NCCc1cccc2ccccc12 | inactive
c1ccc(N2CCNCC2)nc1 | inactive
CCNC(=O)[C@H]1O[C@@H](n2cnc3c(N)ncnc32)[C@H](O)[C@@H]1O | inactive
CCCCCCCCCc1ccc(O)cc1 | active
Cc1cc(O[C@@H]2O[C@H](CO)[C@@H](O)[C@H](O)[C@H]2O)c2c3c(c(=O)oc2c1)CCC3 | inactive
CCS(=O)(=O)N1C[C@@H]2CCN[C@@H]2C1 | inactive
N[C@@]1(C(=O)O)CC[C@H](C(=O)O)C1.N[C@]1(C(=O)O)CC[C@@H](C(=O)O)C1 | inactive
NC1(c2ccccc2F)CCCC1 | inactive
CCCCS(=O)(=O)N1C[C@H]2CNC[C@@H]2C1 | inactive
C=CCC1(O)CCC2C3CCC4=CC(=O)CCC4=C3C=CC21C (centres undefined) | inactive
COc1ccc(N=[N+]=[N-])cc1 | inactive
C[C@H]1C[C@@H]2CNC[C@@H]2O1 | inactive

SMILES | cytotoxicity call
CCC(=O)CCCCC[C@@H]1NC(=O)[C@H]2CCCCN2C(=O)[C@H]([C@@H](C)CC)NC(=O)[C@H](Cc2cn(OC)c3ccccc23)NC1=O | active
CCN(CC)CCOC(=O)C(O)(c1ccccc1)c1ccccc1.Cl | inactive
O=c1[nH]oc2c1CCNC2 | inactive
Oc1ccc(N2CCNCC2)cc1 | inactive
CN1[C@@H]2CC[C@H]1C[C@H](O)C2 | inactive
NCCc1nc2ccccc2[nH]1 | inactive
CO[C@@H]1[C@H](OC(=O)NC(=O)CCl)CC[C@]2(CO2)[C@H]1[C@@]1(C)O[C@@H]1CC=C(C)C | inactive
Cc1[nH]c2ccccc2c1CCN | inactive
CC1=C2CCC3C4CCC(=O)C4(C)CCC3C2(C)CCC1=O (centres undefined) | inactive
O=C(CN1CCOCC1)c1ccc(O)cc1O | inactive
CC(=O)OCC1=C(C(=O)O)N2C(=O)[C@@H](N)[C@H]2SC1 | inactive
O=C1CC2OCC=C3CN4CCC56c7ccccc7N1C5C2C3CC46.O=S(=O)(O)O (centres undefined) | active
C[C@@H](O)CN1C[C@H]2C[C@@H](C1)c1cccc(=O)n1C2 | inactive
CN1C(=O)NC(=O)/C(=C\C=C\c2ccco2)C1=O | inactive
NC(=O)N1C[C@@H]2C[C@H]1CN2 | inactive
N[C@H]1CCCN(Cc2cccnc2)C1 | inactive
NC[C@@H]1CCCN2CCCC[C@H]12 | inactive
C[C@@]1(O)[C@H](O)[C@@H](CO)O[C@H]1n1ccc2c(N)ncnc21 | inactive
COC12CC(COC(=O)c3cncc(Br)c3)CN(C)C1Cc1cn(C)c3cccc2c13 (centres undefined) | active
O=c1[nH]c2ccccc2n1CCCN1CCC(n2c(=O)[nH]c3cc(Cl)ccc32)CC1 | inactive
COC(=O)[C@@H]1C(=O)NC[C@H]1C(C)C | inactive
CC[C@@H](C)C(=O)O[C@H]1[C@H](O)[C@H]2[C@@H](CN3C[C@@H](C)CC[C@@H]3[C@@]2(C)O)[C@H]2C[C@]34O[C@]5(O)[C@@H](OC(=O)[C@@](C)(O)[C@@H](C)O)CC[C@@]3(C)[C@@H]5[C@@H](OC(C)=O)[C@@H](OC(C)=O)[C@@H]4[C@@]21O | active

SMILES | cytotoxicity call
Cc1ccc(C)c(C(=O)[C@H](N)CC(C)C)c1 | inactive
Cc1nc(N)sc1CCN | inactive
CC1CCC2C(C)C(=O)OC3OC4(C)CCC1C32OO4 (centres undefined) | inactive
CN(C)C(=O)[C@@]1(Cc2ccccc2N=[N+]=[N-])N=C(c2ccc(OCCCO)cc2)O[C@H]1c1ccccc1N=[N+]=[N-] | inactive
COCCC(=O)N1C[C@H]2CCN[C@H]2C1 | inactive
NCC(=O)c1ccccc1 | inactive
CC=C(C)C(=O)OC1CCC2(C)C3CCC4C5(O)CC(O)C6(O)C(CN7CC(C)CCC7C6(C)O)C5(O)CC42OC13O.Cl (centres undefined) | inactive
O=C(c1ccco1)N1[C@@H]2CC[C@H]1CNC2 | inactive
C[C@H]1CN([C@@H](C)CO)C(=O)c2c(c3ccccc3n2C)-c2ccccc2CO[C@H]1CN(C)C(=O)Oc1ccccc1 | inactive
NC1Cc2ccccc2C1 | inactive
CC1=CC(=O)c2c(O)cccc2C1=O | active
C=CC1CN2CCC1CC2C(OC(=O)OCC)c1ccnc2ccc(OC)cc12 (centres undefined) | inactive
CN1CCc2cc3c(cc2C1C1OC(=O)c2c1ccc1c2OCO1)OCO3 (centres undefined) | inactive
COc1cc2c(cc1OC)C1C(=O)c3ccc4oc(C(C)C)cc4c3OC1CO2 (centres undefined) | active
COc1ccc(Cc2nccc3cc(OC)c(OC)cc23)cc1OC.Cl | active
CCN(CC)C1CCCCC1 | inactive
COCCCNC(=O)[C@@]1(Cc2ccccc2CN=[N+]=[N-])N=C(c2ccc(OCCCO)cc2)O[C@H]1c1ccccc1CN=[N+]=[N-] | active
Cc1cc2ccccc2n1CCN | inactive
COc1cc2c(cc1OC)C(C)NCC2 (centres undefined) | inactive
O=[As]O[As]=O (centres undefined) | active
